The record followed here is PubChem BioAssay.

Activity calls are given as the source filed them. Unless noted, how the calls were made is not given here.

For assay [1], the system named is XIP peptide (Xip251-270) binding. Nature of the assay: XIP fragment 251-270 binding compounds – biochemical, small-molecule microarray, fluorescence 635/667 nm, 0.1 µg/mL protein, primary screen (AID 1182). The following applies: fluorescent protein binding, 635 nm, higher = more signal, called active from +8 up or from −8 down.
Assay [2] deals with XIP peptide (Xip251-270). Nature of the assay: compounds binding XIP fragment 251-270 – biochemical, small-molecule microarray, fluorescence 635/667 nm, 0.5 µg/mL protein, primary screen (AID 1183). The following applies: fluorescence 635 nm, higher = more signal.
Assay [3] can be described thus: blood-stage malaria parasite viability loss – strain 3D7, DAPI fluorescence, 100 nL, primary screen (AID 1184).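 Further: parasites grown inside human red blood cells in medium with human serum.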 The following applies: P. falciparum 3D7 growth, 3 d, higher = more signal.
In assay [4] the target is Homeobox protein Hox-A13 (Mus musculus) (UniProt Q62424). Nature of the assay: disruptors of Hoxa13 oligonucleotide interaction – biochemical, fluorescence polarization, labeled oligonucleotide, primary screen (AID 1185). The following applies: Hoxa13:DNA binding, 15 min, higher = more signal, called active from +8 up or from −8 down. Background: Polarisation of emitted light reports the rotation of a fluorescent probe.

A short description of assay [5]: blockers of DNA damage checkpoint Chk1 activation – imaging, HeLa, hydroxyurea, phospho-Chk1 antibody, percent positive cells, primary screen (AID 1186). Particulars: hydroxyurea-induced phospho-Chk1 immunofluorescence imaging, higher = more signal.
The nature of assay [6]: blockers of DNA damage checkpoint Chk1 activation – imaging, HeLa, hydroxyurea, phospho-Chk1 nuclear intensity, primary screen (AID 1187). Particulars: hydroxyurea-induced phospho-Chk1 immunofluorescence imaging, higher = more signal.

Homeobox protein Hox-A13 (Mus musculus), sequence (Q62424 whole entry, looked up): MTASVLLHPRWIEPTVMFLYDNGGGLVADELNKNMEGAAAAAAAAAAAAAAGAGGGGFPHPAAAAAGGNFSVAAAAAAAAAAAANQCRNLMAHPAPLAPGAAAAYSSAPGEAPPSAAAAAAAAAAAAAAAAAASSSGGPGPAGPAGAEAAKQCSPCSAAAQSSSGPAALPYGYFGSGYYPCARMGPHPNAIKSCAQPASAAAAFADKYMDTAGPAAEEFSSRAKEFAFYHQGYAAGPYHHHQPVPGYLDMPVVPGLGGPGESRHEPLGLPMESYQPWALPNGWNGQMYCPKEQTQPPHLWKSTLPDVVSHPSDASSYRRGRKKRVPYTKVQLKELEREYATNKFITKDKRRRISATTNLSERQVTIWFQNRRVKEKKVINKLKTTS

`[N-]=[N+]=Nc1ccccc1C[C@]1(C(N)=O)COC(c2ccc(OCCCO)cc2)=N1`: the composite z-score in assay [1] is 0.29 (inactive); in assay [2], 0.546. Moreover, the z-score in assay [3] was -1.88; in assay [4], -4.74 (inactive); in assay [5] it was -0.393 (inactive); in assay [6], -0.137 (inactive).

For the molecule `CC[C@@H]1C=C(C(=O)O)[C@H](c2cccc(Cl)c2)N1S(=O)(=O)c1ccc(C)cc1`, the composite z-score in assay [1] is 0.415 (inactive); in assay [2], 0.141. Besides, the z-score in assay [3] is 1.85; in assay [4] it was -3.71 (inactive); in assay [5], 0.198 (inactive); in assay [6], -0.141 (inactive).

Turning to `O=C1O[C@H](c2ccccc2)[C@H](c2ccccc2)N2[C@H]1[C@@H](C(=O)O)[C@]1(C(=O)Nc3ccccc31)[C@H]2c1ccc(OCCO)cc1`, the composite z-score in assay [1] is 1.13 (inactive); in assay [2], 0.711. The z-score in assay [3] is -0.443; in assay [4], -6.4 (inactive); in assay [5], 0.618 (inactive); in assay [6] it was 0.612 (inactive).

For the molecule `COc1ccc([Si](C)(C)[C@H]2[C@H](CCO)O[C@@]3(C(=O)N(Cc4ccccc4)c4ccc(NC(=O)[C@H](C)O)cc43)[C@@H]2C)cc1`, the composite z-score in assay [1] is -0.0359 (inactive); in assay [2] it was -0.313. For the same molecule, the z-score was -2.6 in assay [3], -5.67 (inactive) in assay [4], -1.59 (inactive) in assay [5] and -0.751 (inactive) in assay [6].

In the case of `CN1C(=O)C2CC=C(C3=CCO[C@@H]3[C@H]3CCCN3S(=O)(=O)c3ccccc3[N+](=O)[O-])CC2C1=O` (some centres not stated), the values for the composite z-score in assay [1] and in assay [2] were 0.162 (inactive) and 0.728, respectively. Further, the z-score is 0.561 in assay [3], -6.57 (inactive) in assay [4], -0.0719 (inactive) in assay [5] and 0.234 (inactive) in assay [6].

`COC(=O)C(CC#Cc1ccc2c(c1)[C@]1(C(=O)N2)[C@H](C(=O)NC[C@H](O)c2ccccc2)[C@H]2C(=O)O[C@H](c3ccccc3)[C@H](c3ccccc3)N2[C@@H]1c1ccc(O)cc1)C(=O)OC`: the results for the composite z-score in assay [1] and in assay [2] were 0.321 (inactive) and 0.418, respectively. The z-score in assay [3] was -1.05; in assay [4], -3.56 (inactive); in assay [5] it was 0.288 (inactive); in assay [6], 0.557 (inactive).

For `C=C(C(=O)CC[C@H](OC(=O)c1ccccc1-c1ccccc1C(=O)O)c1ccc(OCCO)cc1)C(C)C`, the composite z-score in assay [1] was 0.0052 (inactive); in assay [2], 0.569. In addition, the z-score in assay [3] was -2.71; in assay [4] it was -6.36 (inactive); in assay [5], -0.0593 (inactive); in assay [6], -0.326 (inactive).

In the case of `CC(C)N1C(=O)[C@@]2(Cc3ccccc31)c1ccccc1C(=O)N(Cc1ccccc1C(F)(F)F)[C@H]2c1ccc(CO)cc1`, the values for the composite z-score in assay [1] and in assay [2] were -0.0547 (inactive) and 0.471, respectively. Moreover, the z-score in assay [3] was -0.35; in assay [4], -0.791 (inactive); in assay [5] it was 0.0153 (inactive); in assay [6], -0.0497 (inactive).

Consider `CC(C)[Si]1(C(C)C)OCc2cc(-c3ccc(-c4ccc(Cl)c(Cl)c4)o3)nc(-c3ccc(Oc4ccccc4)cc3)c21`, for which the composite z-score is 0.146 (inactive) in assay [1] and 0.548 in assay [2]. For the same molecule, the z-score is -0.497 in assay [3], -1.74 (inactive) in assay [4], 0.0415 (inactive) in assay [5] and -0.0792 (inactive) in assay [6].

As to `O=C1O[C@@H](c2ccccc2)[C@@H](c2ccccc2)N2[C@@H](c3ccccc3OCCO)[C@]3(C(=O)Nc4ccc(C#CC5(O)CCCCCC5)cc43)[C@@H](C(=O)N3CCCCCCC3)[C@H]12`, the composite z-score in assay [1] was 5.76 (inactive); in assay [2], 0.878. Further, the z-score in assay [3] is -2.38; in assay [4], 4.83 (inactive); in assay [5] it was 0.503 (inactive); in assay [6], 0.639 (inactive).

As for `CC(C)C(=C=CC[C@H](O)c1cccc(OCCO)c1)C[C@H](O)c1ccccn1`, the composite z-score was 0.549 (inactive) in assay [1] and 0.806 in assay [2]. Further, the z-score in assay [3] was -0.991; in assay [4], -3.81 (inactive); in assay [5], -0.428 (inactive); in assay [6], 0.321 (inactive).

On to `O=C(CS)NCCCCCCNC(=O)[C@H]1C[C@H]2C(=O)NCC(=O)N2[C@H]1c1cccc(OCCO)c1`, for which the composite z-score in assay [1] is 0.419 (inactive); in assay [2], 0.702. Moreover, the z-score in assay [3] was -1.34; in assay [4], -2.25 (inactive); in assay [5], -0.321 (inactive); in assay [6] it was -0.529 (inactive).

As to `C=CCOC(=O)[C@H]1[C@@H]2C(=O)O[C@@H](c3ccccc3)[C@@H](c3ccccc3)N2[C@@H](c2ccc(OCCOC(=O)[C@H]3C[C@H]4C(=O)NCC(=O)N4[C@H]3c3ccc(O)cc3)cc2)[C@]12C(=O)Nc1ccccc12`, the values for the composite z-score in assay [1] and in assay [2] were 0.758 (inactive) and 0.81, respectively. Also, the z-score was -1.56 in assay [3], -0.844 (inactive) in assay [4], -0.374 (inactive) in assay [5] and 0.182 (inactive) in assay [6].

For the molecule `Cc1ccc(S(=O)(=O)N2[C@@H](c3ccccc3)C(C(=O)O)=CC[C@H]2c2ccc(F)cc2)cc1`, the figures for the composite z-score in assay [1] and in assay [2] were -0.311 (inactive) and -0.0114, respectively. Further, the z-score was -0.204 in assay [3], -5.57 (inactive) in assay [4], 0.388 (inactive) in assay [5] and 0.391 (inactive) in assay [6].

Consider `COC(=O)[C@]1(Cc2ccccc2CN=[N+]=[N-])N=C(c2ccc(OCCCO)cc2)O[C@@H]1c1ccccc1N=[N+]=[N-]`, for which the composite z-score in assay [1] was 0.0771 (inactive); in assay [2] it was 0.724. Besides, the z-score is -2.04 in assay [3], 0.381 (inactive) in assay [4], -0.485 (inactive) in assay [5] and -0.543 (inactive) in assay [6].

As for `O=C1O[C@H](c2ccccc2)[C@H](c2ccccc2)N2[C@H]1[C@@H](C(=O)N1CCCCCCC1)[C@]1(C(=O)Nc3ccc(C#CCCO)cc31)[C@H]2c1ccc(O)cc1`, the composite z-score in assay [1] is 4.41 (inactive); in assay [2], 0.976. Also, the z-score in assay [3] was -0.189; in assay [4] it was 1.85 (inactive); in assay [5], -0.323 (inactive); in assay [6], -0.279 (inactive).

As to `CCCCN1CC=CC23O[C@@H]4/C=C\CCC(C)OC(=O)C4[C@H]2C(=O)N(CCO)[C@@H]3C1=O` (some centres not stated), the composite z-score was 0.874 (inactive) in assay [1] and -0.629 in assay [2]. Moreover, the z-score in assay [3] was -0.165; in assay [4], -5.58 (inactive); in assay [5], -0.967 (inactive); in assay [6], -0.862 (inactive).
